This excerpt belongs to a sample that is enriched for hits.
Methyltransferases: Primary Screen for Target Class Profiling of Small Molecule Inhibitors of Methyltransferases | purified enzyme, MTase-Glo SAH luminescence; stronger effect = lower value | calls only at 40 µM | actives 3.9% (n = 25,000); call rule not given here
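Each enzyme was assayed with SAM and its substrate. SAH formation detected by MTase-Glo luminescence; single-point 40 uM screen[…].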
MTase-Glo ctr: counter-screen for methyltransferase inhibitors: coupling enzymes without methyltransferase. Potency, µM (highest dose often 57.3 µM), without a hit: top-dose activity change, negative = inhibition, actives largely listed as inhibitors. AID 1745851. MTase-Glo coupled enzymes, SAH conversion luminescence, no MTase. shares compounds with Methyltransferases. actives 6% (n = 180); active = well fitted inhibition curve with a large enough effect; also: potency is read from the fitted curve at half-maximal effect
The depositor's hits bear a star; i = inactive; + = active, no number; [ ] = dose if it differs, or a comment. % is scaled to controls: 0 for no effect and ±100 for the full control effect.

SMILES | Methyltransferases | others
CCCN1C(=O)c2c(C(=O)NCc3ccccc3OCC)ncn2CC1(C)C(=O)NC1CCCC1 (stereo not drawn) | i
CCn1cc(CN2C[C@@H]3C(=O)N(CCCN4CCCC4=O)C(=O)[C@@H]3C2)cn1 | i
Cc1ccc(C#N)c(N2CCN(C3CCCC3)C(CCO)C2)n1 (stereo not drawn) | i
CCc1ccccc1N1C(=O)c2cc(C(=O)OC)nn2CC1(C)C(=O)NC1CCCCCC1 (stereo not drawn) | i
Cc1cc2c(cc3n2CC(C)(C(=O)NC2CCCCCCC2)N(CCCc2ccccc2)C3=O)o1 (stereo not drawn) | i
Cc1c(Cl)cccc1N1C(=O)CSc2c(c3ccccc3n2C)C1C(=O)NCc1ccccc1 (stereo not drawn) | i
CC(C)COC(=O)c1ccc2c(c1)C1C=CCC1C(c1ccc(Cl)cc1)N2 (stereo not drawn) | i
Cc1noc(C)c1-c1cc2c(cc(C)n2CCN(C)C)c(Nc2ccncn2)n1 | + | MTase-Glo ctr=-3%[85.7 µM]
O=C1NC2(CCCN(Cc3cncs3)C2)COc2ccccc21 (stereo not drawn) | i
O=C(CCc1nnc2n(Cc3ccc(F)cc3)c(=O)c3ccccc3n12)N1CCN(C2CCCCC2)CC1 | i
Cc1nn(-c2ccccc2)c(C)c1/C=N/N1CCN(Cc2ccccc2)CC1 | i
C=C1C[C@H](O)[C@@H](O)[C@@]2(C)C1[C@@H](O)[C@H]1OC(=O)C3[C@@H](C)[C@@H](O)[C@H](O)C2[C@]31C (stereo partly drawn) | i
CC(C)(C)CC(C)(C)c1ccc(OCCOCC[N+](C)(C)Cc2ccccc2)cc1 | +
CC(C)c1nccn1CCCNC(=O)c1ccc(-c2cccc(F)c2)nc1 | + | MTase-Glo ctr=2%
C=C1C(=O)O[C@@H]2C[C@H](C)[C@@]3(O)C=C(C(C)=O)[C@]4(CC3C[C@H]12)C(=O)O[C@H]1C[C@@H](C)C(CCC(C)=O)=CC[C@H]14 (stereo partly drawn) | i
CCc1ccc(S(=O)(=O)c2nnn3c2nc(NCCc2c[nH]c4ccccc24)c2ccccc23)cc1 | i
CC1CCN(CCCNC(=O)C2CCc3sc(C(=O)N4CCCC4)cc3C2)CC1 (stereo not drawn) | + | MTase-Glo ctr=-2%
Nc1nnc(-c2cccc(Cl)c2Cl)c(N)n1 | i
COc1cccc(Cn2nc3n(CC(C)C)c(=O)c4ccccc4n3c2=O)c1 | i
